Source: the supplement of paper PMC12067926

Compound: COc1c(Cl)ccc(Cl)c1C(=O)O
Assay: relative growth (AUC of 72 h growth curve relative to DMSO control, dAUC) (ratio); higher = more growth (less inhibition), active = hit call of the paper
Details: 20 µM;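 active = growth AUC significantly below the DMSO wells by Dunnett test; inactive = the rest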
Procedure: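 Environmental bacterial isolates (Iceland stream sediment and Silwood Park soil) and whole stream-sediment communities were grown in LB from a 1:100 dilution with each pesticide at 20 µM (1% DMSO). A600 was read hourly for 72 h and the area under a spline-fitted growth curve (AUC) was computed. dAUC is the mean AUC of 3 biological replicates divided by the mean AUC of the DMSO controls. Significance was tested by Dunnett's test against the DMSO control.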

How did the relative growth turn out when Arthrobacter 1 (Arthrobacter humicola) was run?
The relative growth was 0.981 (inactive).

For Rhizobium 1 (Rhizobium herbae), which relative growth is on record?
Its relative growth is 0.947 (inactive).

Community 9 was tested. Which relative growth did it give?
Its relative growth is 1.09 (inactive).

Sphingomonas 2 (Sphingomonas sp.) was tested. Which relative growth did it give?
Its relative growth is 1.01 (inactive).

How did the relative growth turn out when “Flavobacterium 2 (Flavobacterium succinicans)” was run?
Its relative growth is 1.01 (inactive).

Which relative growth does the source give for Arthrobacter 3 (Arthrobacter sp.) here?
Its relative growth is 1.07 (inactive).

Which relative growth does the source give for Arthrobacter 2 (Arthrobacter humicola) here?
Its relative growth is 1.1 (inactive).

Which relative growth does the source give for Argrobacterium 1 (Agrobacterium sp.) here?
The relative growth was 1.01 (inactive).

Pseudomonas 6 (Pseudomonas sp.) was tested. Which relative growth did it give?
Its relative growth is 1.1 (inactive).

How did the relative growth turn out when Aeromonas 1 (Aeromonas sp. AE235) was run?
Its relative growth is 1.02 (inactive).

With Community 6 as the target, how does the relative growth read?
Its relative growth is 1.03 (inactive).

How did the relative growth turn out when Serratia 1 (Serratia sp. 2015-2462-01) was run?
The relative growth was 1.02 (inactive).

Which relative growth does the source give for Community 8 here?
Its relative growth is 0.99 (inactive).

With Pseudomonas 5 (Pseudomonas baetica) as the target, how does the relative growth read?
Its relative growth is 1.02 (inactive).

For Pseudomonas 1 (Pseudomonas baetica), which relative growth is on record?
Its relative growth is 0.637 (inactive).

Which relative growth does the source give for Community 4 here?
Its relative growth is 1.09 (inactive).

For Oryzobacter 1 (Oryzobacter terrae), which relative growth is on record?
Its relative growth is 0.925 (inactive).

How did the relative growth turn out when Hymenobacter 1 (Hymenobacter glaciei) was run?
The relative growth was 1 (inactive).

Which relative growth does the source give for “Carnobacterium 1 (Carnobacterium gallinarum)” here?
Its relative growth is 1.19 (inactive).

For “Pseudomonas 2 (Pseudomonas vancouverensis)”, which relative growth is on record?
Its relative growth is 0.985 (inactive).

For “Prolinoborus 1 (Prolinoborus fasciculus)”, which relative growth is on record?
The relative growth was 0.986 (inactive).

How did the relative growth turn out when Bacillus 1 (Bacillus foraminis) was run?
The relative growth was 1.07 (inactive).

With Community 10 as the target, how does the relative growth read?
Its relative growth is 1.03 (inactive).

“Paenibacillus 1 (Paenibacillus castaneae)” was tested. Which relative growth did it give?
The relative growth was 1.01 (inactive).

How did the relative growth turn out when Neobacillus 1 (Neobacillus soli) was run?
The relative growth was 1.06 (inactive).

How did the relative growth turn out when “Microbacterium 1 (Microbacterium arborescens)” was run?
Its relative growth is 1.02 (inactive).

With Pseudomonas 4 (Pseudomonas peli) as the target, how does the relative growth read?
Its relative growth is 1.01 (inactive).

Community 7 was tested. Which relative growth did it give?
Its relative growth is 0.945 (inactive).

Which relative growth does the source give for Aeromonas 3 (Aeromonas popoffii) here?
Its relative growth is 1.02 (inactive).

How did the relative growth turn out when “Flavobacterium 1 (Flavobacterium glaciei)” was run?
Its relative growth is 1 (inactive).

Which relative growth does the source give for Aeromonas 2 (Aeromonas sobria) here?
The relative growth was 1.01 (inactive).

For Pseudomonas 3 (Pseudomonas mandelii), which relative growth is on record?
Its relative growth is 0.984 (inactive).
